# “And” between values parts separate entries of the source, which are not always exact repeats. Equal values may be shown once. Read-outs that look alike come from different tables or passages of the source.
# Columns and labels:
# PRKCD = settings: concentration: 1 μM, replicates: in singlicate, n = 1
# PRKCE = settings: concentration: 1 μM, replicates: in singlicate, n = 1
# PRKCH = settings: concentration: 1 μM, replicates: in singlicate, n = 1
# PRKCI = settings: concentration: 1 μM, replicates: in singlicate, n = 1
# PRKCQ = settings: concentration: 1 μM, replicates: in singlicate; n = 1
# PRKD1 = settings: concentration: 1 μM, replicates: in singlicate, n = 1
# PRKD2 = settings: concentration: 1 μM, replicates: in singlicate, n = 1
# PRKD3 = settings: concentration: 1 μM, replicates: in singlicate, n = 1
# PRKG1 = settings: concentration: 1 μM, replicates: in singlicate, n = 1
# PRKG2 = settings: concentration: 1 μM, replicates: in singlicate, n = 1
# PRKR = system: T1, PRKR; settings: concentration: 1 μM, replicates: in singlicate; n = 1
# T1 construct: gene EIF2AK2
# PRKX = settings: concentration: 1 μM, replicates: in singlicate; n = 1
# PRP4 = settings: concentration: 1 μM, replicates: in singlicate; n = 1
# PYK2 = system: T2, PYK2; settings: concentration: 1 μM, replicates: in singlicate; n = 1
# T2 construct: gene PTK2B
# QSK = settings: concentration: 1 μM, replicates: in singlicate, n = 1
# RAF1 = settings: concentration: 1 μM, replicates: in singlicate, n = 1
# RET = settings: concentration: 1 μM, replicates: in singlicate, n = 1
# RIOK1 = settings: concentration: 1 μM, replicates: in singlicate, n = 1
# RIOK2 = settings: concentration: 1 μM, replicates: in singlicate, n = 1
# RIOK3 = settings: concentration: 1 μM, replicates: in singlicate, n = 1
# 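Further: KINOMEscan kinase panel screen.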
compound,measurement,setting,value
CNc1nccc(-c2c(-c3ccc(F)cc3)ncn2C2CCN(C)CC2)n1 [SB-222903],%Inh,PRKCD,10%
same,%Inh,PRKCE,2%
same,%Inh,PRKCH,0%
same,%Inh,PRKCI,0%
same,%Inh,PRKCQ,0%
same,%Inh,PRKD1,0%
same,%Inh,PRKD2,19%
same,%Inh,PRKD3,0%
same,%Inh,PRKG1,14%
same,%Inh,PRKG2,0%
same,%Inh,PRKR,11%
same,%Inh,PRKX,0%
same,%Inh,PRP4,0%
same,%Inh,PYK2,0%
same,%Inh,QSK,0%
same,%Inh,RAF1,0%
same,%Inh,RET,0%
same,%Inh,RIOK1,0%
same,%Inh,RIOK2,0%
same,%Inh,RIOK3,3%
CS(=O)(=O)CCNCc1nc(-c2ccc3ncnc(Nc4ccc(OCc5cccc(F)c5)c(Cl)c4)c3c2)cs1.Cl [GW583340],%Inh,PRKCD,0%
same,%Inh,PRKCE,0%
same,%Inh,PRKCH,0%
same,%Inh,PRKCI,13%
same,%Inh,PRKCQ,0%
same,%Inh,PRKD1,0%
same,%Inh,PRKD2,2%
same,%Inh,PRKD3,3%
same,%Inh,PRKG1,0%
same,%Inh,PRKG2,0%
same,%Inh,PRKR,0%
same,%Inh,PRKX,0%
same,%Inh,PRP4,0%
same,%Inh,PYK2,0%
same,%Inh,QSK,0%
same,%Inh,RAF1,1%
same,%Inh,RET,0%
same,%Inh,RIOK1,10%
same,%Inh,RIOK2,0%
same,%Inh,RIOK3,17%
COc1ccc(-c2nc3n(c2-c2ccncc2)CCC3)cc1 [SKF-104493],%Inh,PRKCD; 1 µM,0% and 8%
same,%Inh,PRKCE; 1 µM,45% and 8%
same,%Inh,PRKCH; 1 µM,6% and 7%
same,%Inh,PRKCI; 1 µM,0% and 50%
same,%Inh,PRKCQ,0%
same,%Inh,PRKD1; 1 µM,0% and 3%
same,%Inh,PRKD2; 1 µM,2% and 16%
same,%Inh,PRKD3; 1 µM,0% and 27%
same,%Inh,PRKG1; 1 µM,32% and 7%
same,%Inh,PRKG2; 1 µM,1% and 18%
same,%Inh,PRKR,0%
same,%Inh,PRKX,0%
same,%Inh,PRP4,13%
same,%Inh,PYK2,6%
same,%Inh,QSK; 1 µM,29% and 5%
same,%Inh,RAF1; 1 µM,0% and 15%
same,%Inh,RET; 1 µM,0% and 10%
same,%Inh,RIOK1; 1 µM,24% and 4%
same,%Inh,RIOK2; 1 µM,20% and 0%
same,%Inh,RIOK3; 1 µM,0% and 10%
FC(F)(F)c1ccc(-c2nn3ncccc3c2-c2ccnc(Nc3cccc(C(F)(F)F)c3)n2)cc1 [GW828205],%Inh,PRKCD,16%
same,%Inh,PRKCE,0%
same,%Inh,PRKCH,0%
same,%Inh,PRKCI,30%
same,%Inh,PRKCQ,0%
same,%Inh,PRKD1,7%
same,%Inh,PRKD2,6%
same,%Inh,PRKD3,0%
same,%Inh,PRKG1,5%
same,%Inh,PRKG2,16%
same,%Inh,PRKR,0%
same,%Inh,PRKX,0%
same,%Inh,PRP4,0%
same,%Inh,PYK2,1%
same,%Inh,QSK,0%
same,%Inh,RAF1,0%
same,%Inh,RET,0%
same,%Inh,RIOK1,26%
same,%Inh,RIOK2,0%
same,%Inh,RIOK3,25%
Cl.O=S(=O)(c1cccc(F)c1)c1ccc(Nc2ncnc3cc(Br)sc23)cc1Cl [GSK306886],%Inh,PRKCD,0%
same,%Inh,PRKCE,45%
same,%Inh,PRKCH,0%
same,%Inh,PRKCI,0%
same,%Inh,PRKCQ,0%
same,%Inh,PRKD1,7%
same,%Inh,PRKD2,13%
same,%Inh,PRKD3,4%
same,%Inh,PRKG1,0%
same,%Inh,PRKG2,23%
same,%Inh,PRKR,0%
same,%Inh,PRKX,24%
same,%Inh,PRP4,13%
same,%Inh,PYK2,0%
same,%Inh,QSK,0%
same,%Inh,RAF1,10%
same,%Inh,RET,97.9%
same,%Inh,RIOK1,9%
same,%Inh,RIOK2,3%
same,%Inh,RIOK3,22%
CC(C)N1CCC(n2cnc(-c3ccc(F)cc3)c2-c2ccnc(N)n2)CC1 [SB-223132],%Inh,PRKCD,9%
same,%Inh,PRKCE,0%
same,%Inh,PRKCH,0%
same,%Inh,PRKCI,29%
same,%Inh,PRKCQ,0%
same,%Inh,PRKD1,18%
same,%Inh,PRKD2,0%
same,%Inh,PRKD3,0%
same,%Inh,PRKG1,2%
same,%Inh,PRKG2,2%
same,%Inh,PRKR,18%
same,%Inh,PRKX,0%
same,%Inh,PRP4,41%
same,%Inh,PYK2,12%
same,%Inh,QSK,0%
same,%Inh,RAF1,33%
same,%Inh,RET,2%
same,%Inh,RIOK1,0%
same,%Inh,RIOK2,0%
same,%Inh,RIOK3,60%
Nc1n[nH]c2nnc(-c3ccccc3)cc12 [SB-517389],%Inh,PRKCD,0%
same,%Inh,PRKCE,9%
same,%Inh,PRKCH,23%
same,%Inh,PRKCI,18%
same,%Inh,PRKCQ,0%
same,%Inh,PRKD1,0%
same,%Inh,PRKD2,0%
same,%Inh,PRKD3,0%
same,%Inh,PRKG1,0%
same,%Inh,PRKG2,0%
same,%Inh,PRKR,0%
same,%Inh,PRKX,0%
same,%Inh,PRP4,33%
same,%Inh,PYK2,0%
same,%Inh,QSK,0%
same,%Inh,RAF1,6%
same,%Inh,RET,88%
same,%Inh,RIOK1,26%
same,%Inh,RIOK2,0%
same,%Inh,RIOK3,0%
CNc1nccc(-c2c(-c3ccc(F)cc3)ncn2CCCN2CCOCC2)n1 [SB-222516],%Inh,PRKCD,1%
same,%Inh,PRKCE,5%
same,%Inh,PRKCH,0%
same,%Inh,PRKCI,20%
same,%Inh,PRKCQ,0%
same,%Inh,PRKD1,0%
same,%Inh,PRKD2,0%
same,%Inh,PRKD3,0%
same,%Inh,PRKG1,14%
same,%Inh,PRKG2,16%
same,%Inh,PRKR,0%
same,%Inh,PRKX,0%
same,%Inh,PRP4,0%
same,%Inh,PYK2,4%
same,%Inh,QSK,19%
same,%Inh,RAF1,0%
same,%Inh,RET,7%
same,%Inh,RIOK1,25%
same,%Inh,RIOK2,0%
same,%Inh,RIOK3,24%
CC(C)(C)OC(=O)NC1CCCN(c2cc(-c3ccc4c(N)n[nH]c4c3)nc(N)n2)C1 (centres unmarked) [GSK2286096],%Inh,PRKCD,0%
same,%Inh,PRKCE,12%
same,%Inh,PRKCH,0%
same,%Inh,PRKCI,0%
same,%Inh,PRKCQ,0%
same,%Inh,PRKD1,0%
same,%Inh,PRKD2,15%
same,%Inh,PRKD3,0%
same,%Inh,PRKG1,0%
same,%Inh,PRKG2,70%
same,%Inh,PRKR,0%
same,%Inh,PRKX,21%
same,%Inh,PRP4,0%
same,%Inh,PYK2,0%
same,%Inh,QSK,5%
same,%Inh,RAF1,7%
same,%Inh,RET,0%
same,%Inh,RIOK1,23%
same,%Inh,RIOK2,27%
same,%Inh,RIOK3,23%
O=C(NCCCN1CCCC1=O)c1cnc(NCc2cc(Cl)ccc2Cl)nc1NC1CCNCC1,%Inh,PRKCD,13%
same,%Inh,PRKCE,40%
same,%Inh,PRKCH,0%
same,%Inh,PRKCI,0%
same,%Inh,PRKCQ,0%
same,%Inh,PRKD1,3%
same,%Inh,PRKD2,0%
same,%Inh,PRKD3,29%
same,%Inh,PRKG1,0%
same,%Inh,PRKG2,0%
same,%Inh,PRKR,0%
same,%Inh,PRKX,0%
same,%Inh,PRP4,2%
same,%Inh,PYK2,0%
same,%Inh,QSK,0%
same,%Inh,RAF1,0%
same,%Inh,RET,8%
same,%Inh,RIOK1,0%
same,%Inh,RIOK2,0%
same,%Inh,RIOK3,8%
Clc1cccc(-c2nc(Nc3ccncc3)c3ccccc3n2)c1 [GW873004],%Inh,PRKCD,24%
same,%Inh,PRKCE,16%
same,%Inh,PRKCH,50%
same,%Inh,PRKCI,17%
same,%Inh,PRKCQ,0%
same,%Inh,PRKD1,47%
same,%Inh,PRKD2,45%
same,%Inh,PRKD3,44%
same,%Inh,PRKG1,16%
same,%Inh,PRKG2,7%
same,%Inh,PRKR,0%
same,%Inh,PRKX,12%
same,%Inh,PRP4,50%
same,%Inh,PYK2,4%
same,%Inh,QSK,0%
same,%Inh,RAF1,46%
same,%Inh,RET,0%
same,%Inh,RIOK1,40%
same,%Inh,RIOK2,0%
same,%Inh,RIOK3,46%
N#Cc1ccc(Oc2ccc(Nc3ncnc4cc[nH]c34)cc2Cl)cc1,%Inh,PRKCD,0%
same,%Inh,PRKCE,0%
same,%Inh,PRKCH,22%
same,%Inh,PRKCI,12%
same,%Inh,PRKCQ,19%
same,%Inh,PRKD1,0%
same,%Inh,PRKD2,10%
same,%Inh,PRKD3,0%
same,%Inh,PRKG1,0%
same,%Inh,PRKG2,30%
same,%Inh,PRKR,0%
same,%Inh,PRKX,7%
same,%Inh,PRP4,0%
same,%Inh,PYK2,10%
same,%Inh,QSK,0%
same,%Inh,RAF1,0%
same,%Inh,RET,19%
same,%Inh,RIOK1,21%
same,%Inh,RIOK2,8%
same,%Inh,RIOK3,1%
Cc1ccc(NC(=O)c2cccc(C#N)c2)cc1-c1ccc(C(=O)Nc2ccncc2)cc1 [GSK1398463],%Inh,PRKCD,7%
same,%Inh,PRKCE,5%
same,%Inh,PRKCH,27%
same,%Inh,PRKCI,0%
same,%Inh,PRKCQ,0%
same,%Inh,PRKD1,0%
same,%Inh,PRKD2,12%
same,%Inh,PRKD3,31%
same,%Inh,PRKG1,2%
same,%Inh,PRKG2,0%
same,%Inh,PRKR,0%
same,%Inh,PRKX,14%
same,%Inh,PRP4,0%
same,%Inh,PYK2,1%
same,%Inh,QSK,3%
same,%Inh,RAF1,51%
same,%Inh,RET,7%
same,%Inh,RIOK1,21%
same,%Inh,RIOK2,0%
same,%Inh,RIOK3,0%
Fc1cccc(COc2ccc(Nc3ncnc4cc[nH]c34)cc2Cl)c1,%Inh,PRKCD,14%
same,%Inh,PRKCE,0%
same,%Inh,PRKCH,0%
same,%Inh,PRKCI,12%
same,%Inh,PRKCQ,10%
same,%Inh,PRKD1,0%
same,%Inh,PRKD2,25%
same,%Inh,PRKD3,0%
same,%Inh,PRKG1,2%
same,%Inh,PRKG2,13%
same,%Inh,PRKR,0%
same,%Inh,PRKX,19%
same,%Inh,PRP4,34%
same,%Inh,PYK2,2%
same,%Inh,QSK,9%
same,%Inh,RAF1,4%
same,%Inh,RET,5%
same,%Inh,RIOK1,21%
same,%Inh,RIOK2,15%
same,%Inh,RIOK3,20%
Oc1ccc2ncnc(Nc3ccc(OCc4ccccc4)cc3)c2c1 [GI262866],%Inh,PRKCD,0%
same,%Inh,PRKCE,0%
same,%Inh,PRKCH,6%
same,%Inh,PRKCI,27%
same,%Inh,PRKCQ,15%
same,%Inh,PRKD1,0%
same,%Inh,PRKD2,0%
same,%Inh,PRKD3,30%
same,%Inh,PRKG1,0%
same,%Inh,PRKG2,0%
same,%Inh,PRKR,0%
same,%Inh,PRKX,11%
same,%Inh,PRP4,26%
same,%Inh,PYK2,0%
same,%Inh,QSK,10%
same,%Inh,RAF1,18%
same,%Inh,RET,12%
same,%Inh,RIOK1,18%
same,%Inh,RIOK2,4%
same,%Inh,RIOK3,10%
Fc1ccc(-c2ncn(CCCNCc3ccccc3)c2-c2ccncc2)cc1,%Inh,PRKCD,0%
same,%Inh,PRKCE,26%
same,%Inh,PRKCH,0%
same,%Inh,PRKCI,0%
same,%Inh,PRKCQ,30%
same,%Inh,PRKD1,20%
same,%Inh,PRKD2,0%
same,%Inh,PRKD3,27%
same,%Inh,PRKG1,7%
same,%Inh,PRKG2,0%
same,%Inh,PRKR,0%
same,%Inh,PRKX,0%
same,%Inh,PRP4,17%
same,%Inh,PYK2,1%
same,%Inh,QSK,1%
same,%Inh,RAF1,0%
same,%Inh,RET,18%
same,%Inh,RIOK1,0%
same,%Inh,RIOK2,11%
same,%Inh,RIOK3,28%
